“And” between values parts separate entries of the source, which are not always exact repeats. Equal entries are not always repeated. Results filed as inconclusive are left out. Entries that show only a call come without a potency. Where a structure was tested more than once in an assay, its records may differ in their call. The source made the active and inactive calls. Unless noted, calls follow the shape of the full dose curve.
What was measured:
[1] = qHTS assay to identify small molecule antagonists of the sonic hedgehog signaling (Shh) pathway (AID 1259369); also: nearly all actives have a fitted effect of over 45% in size; also: potency is read from the fitted curve at half-maximal effect
In short: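 Cells are plated and held 4hr at 37 C, compounds (DMSO) are pinned in, conditioned medium is added to stimulate the pathway, and after 24hr luciferase reagent is added for 30min before luminescence is read.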

[2] = qHTS assay to identify small molecule antagonists of the estrogen receptor beta (ER-beta) signaling pathway - cell viability counter screen (AID 1259382; active = well fitted curve in the direction sought with a large enough effect in the repeat runs; an effect the other way counts as inactive or inconclusive; also: nearly all actives have a fitted effect of over 55% in size; also: potency is read from the fitted curve at half-maximal effect)
In short: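 Cytotoxicity counter screen multiplexed with the beta-lactamase antagonist assay: GripTite HEK293T ER-beta-bla cells were treated 16 hr with test chemicals in the presence of 1nM 17-beta-estradiol, and viability was measured by CellTiter-Glo.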

[3] = target: Androgen receptor (Homo sapiens) (UniProt P10275); experiment: qHTS assay to identify small molecule agonists of the androgen receptor (AR) signaling pathway in the presence of an antagonist (AID 1259381); also: nearly all actives have a fitted effect of over 15% in size; also: potency is read from the fitted curve at half-maximal effect
In short: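 Agonist-mode confirmation screen: human MDA-kb2 cells stably expressing luciferase under an MMTV promoter bearing AR and GR response elements, co-treated with 3.0uM nilutamide (final). Luminescence measured after 16hr compound incubation.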

[4] = qHTS assay to identify small molecule agonists or antagonists of the thyroid stimulating hormone receptor (TSHR) signaling pathway - wild type cell line counter screen (AID 1259384)
In short: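 Counter screen in untransfected Hek293: compounds (15-point titration, triplicate) plus phosphodiesterase inhibitor Ro20-1724 added after 18 h plating; 30 min RT. Intracellular cAMP via competitive d2/cryptate immunoassay, 1 h incubation.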

[5] = qHTS assay to identify small molecule agonists of the estrogen receptor beta (ER-beta) signaling pathway - cell viability counter screen (AID 1259380; active = well fitted curve in the direction sought with a large enough effect in the repeat runs; an effect the other way counts as inactive or inconclusive; also: nearly all actives have a fitted effect of over 30% in size; also: potency is read from the fitted curve at half-maximal effect)
In short: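 Cytotoxicity is measured in parallel with the reporter screen: after 16 hr compound exposure at 37C and a 2 hr LiveBLAzer step, CellTiter-Glo is added to the same ER-beta-UAS-bla HEK293T wells and luminescence read after 30 min.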

[6] = target: Thyrotropin receptor (Homo sapiens) (UniProt P16473); experiment: qHTS assay to identify small molecule antagonists of the thyroid stimulating hormone receptor (TSHR) signaling pathway (AID 1259385); also: nearly all actives have a fitted effect of over 20% in size; also: potency is read from the fitted curve at half-maximal effect
In short: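 Antagonist mode: compound-treated TSHR-expressing HEK293 cells were stimulated with 1.5 ng/mL TSH (final) in presence of Ro20-1724 for 30 min at RT. HTRF cAMP detection after 1 h; each compound tested at 15 concentrations, triplicate.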

[7] = target: Estrogen receptor beta (Homo sapiens) (UniProt Q92731); experiment: qHTS assay to identify small molecule agonists of the estrogen receptor beta (ER-beta) signaling pathway (AID 1259377; active = well fitted activation curve with a large enough effect in the signal ratio in the repeat runs, not every such curve was filed as active; the % refers to the signal ratio)
In short: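 Reporter cells (HEK293T, ER-beta-UAS-bla) receive compounds or DMSO after a 6 hr pre-incubation. They then incubate 16 hr at 37C/5% CO2, and fluorescence from LiveBLAzer B/G substrate is measured after 2 hours at room temperature.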

[8] = target: Estrogen receptor beta (Homo sapiens) (UniProt Q92731); experiment: qHTS assay to identify small molecule antagonists of the estrogen receptor beta (ER-beta) signaling pathway (AID 1259378; active = well fitted inhibition curve with a large enough effect in the signal ratio in the repeat runs, not every such curve was filed as active; the % refers to the signal ratio; also: potency is read from the fitted curve at half-maximal effect)
In short: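 Antagonist mode: compounds added to beta-lactamase reporter HEK293T ER-beta-UAS cells stimulated with E2 (1nM final), 16 hr at 37C. LiveBLAzer B/G FRET substrate, 2 hours room temperature, fluorescence read-out.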

[9] = qHTS assay to identify small molecule agonists of the androgen receptor (AR) signaling pathway in the presence of an antagonist - cell viability counter screen (AID 1259379; active = well fitted curve in the direction sought with a large enough effect in the repeat runs; an effect the other way counts as inactive or inconclusive; also: potency is read from the fitted curve at half-maximal effect; nearly all actives have a fitted effect of over 25% in size)
In short: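 Cytotoxicity is assessed by CellTiter-Fluor in MDA-kb2 cells carrying an MMTV-driven luciferase reporter. Cells receive 3.0uM nilutamide plus compounds at 15 concentrations and incubate 16 hr at 37C without CO2 before fluorescence reading.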

[10] = target: Estrogen receptor (Homo sapiens) (UniProt P03372); experiment: qHTS assay to identify small molecule agonists of the estrogen receptor alpha (ER-alpha) signaling pathway in the presence of an antagonist (AID 1259383); also: top concentration of the series differs between compounds; nearly all actives have a fitted effect of over 15% in size
In short: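 Agonist-mode confirmation in the presence of the ER antagonist ICI-182,780 at 10.0nM final. Breast-derived VM7Luc4E2 reporter cells were exposed to compounds for 22hr, and ERE-driven luciferase was quantified by luminescence.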

Sequence of Thyrotropin receptor (Homo sapiens) (P16473 whole entry, looked up): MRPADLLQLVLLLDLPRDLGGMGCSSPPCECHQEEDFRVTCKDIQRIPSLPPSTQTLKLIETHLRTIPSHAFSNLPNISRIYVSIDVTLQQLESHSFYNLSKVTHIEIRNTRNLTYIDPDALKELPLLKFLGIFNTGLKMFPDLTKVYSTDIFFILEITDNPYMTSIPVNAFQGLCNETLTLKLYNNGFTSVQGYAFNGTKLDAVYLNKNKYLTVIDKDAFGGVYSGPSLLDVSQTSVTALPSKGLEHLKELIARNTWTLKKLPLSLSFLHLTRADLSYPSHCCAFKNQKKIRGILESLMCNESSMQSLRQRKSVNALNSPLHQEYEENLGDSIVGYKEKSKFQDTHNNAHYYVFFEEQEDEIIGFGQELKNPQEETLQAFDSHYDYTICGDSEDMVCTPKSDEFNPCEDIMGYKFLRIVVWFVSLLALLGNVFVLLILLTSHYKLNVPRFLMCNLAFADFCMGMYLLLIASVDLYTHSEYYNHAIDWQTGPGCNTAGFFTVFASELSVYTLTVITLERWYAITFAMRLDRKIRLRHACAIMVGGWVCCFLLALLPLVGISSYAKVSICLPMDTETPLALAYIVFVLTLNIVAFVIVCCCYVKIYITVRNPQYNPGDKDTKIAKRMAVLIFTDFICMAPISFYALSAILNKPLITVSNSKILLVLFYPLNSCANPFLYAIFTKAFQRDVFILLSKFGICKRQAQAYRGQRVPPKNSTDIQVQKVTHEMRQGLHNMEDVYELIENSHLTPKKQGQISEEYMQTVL
Sequence of Androgen receptor (Homo sapiens) (P10275 whole entry, looked up): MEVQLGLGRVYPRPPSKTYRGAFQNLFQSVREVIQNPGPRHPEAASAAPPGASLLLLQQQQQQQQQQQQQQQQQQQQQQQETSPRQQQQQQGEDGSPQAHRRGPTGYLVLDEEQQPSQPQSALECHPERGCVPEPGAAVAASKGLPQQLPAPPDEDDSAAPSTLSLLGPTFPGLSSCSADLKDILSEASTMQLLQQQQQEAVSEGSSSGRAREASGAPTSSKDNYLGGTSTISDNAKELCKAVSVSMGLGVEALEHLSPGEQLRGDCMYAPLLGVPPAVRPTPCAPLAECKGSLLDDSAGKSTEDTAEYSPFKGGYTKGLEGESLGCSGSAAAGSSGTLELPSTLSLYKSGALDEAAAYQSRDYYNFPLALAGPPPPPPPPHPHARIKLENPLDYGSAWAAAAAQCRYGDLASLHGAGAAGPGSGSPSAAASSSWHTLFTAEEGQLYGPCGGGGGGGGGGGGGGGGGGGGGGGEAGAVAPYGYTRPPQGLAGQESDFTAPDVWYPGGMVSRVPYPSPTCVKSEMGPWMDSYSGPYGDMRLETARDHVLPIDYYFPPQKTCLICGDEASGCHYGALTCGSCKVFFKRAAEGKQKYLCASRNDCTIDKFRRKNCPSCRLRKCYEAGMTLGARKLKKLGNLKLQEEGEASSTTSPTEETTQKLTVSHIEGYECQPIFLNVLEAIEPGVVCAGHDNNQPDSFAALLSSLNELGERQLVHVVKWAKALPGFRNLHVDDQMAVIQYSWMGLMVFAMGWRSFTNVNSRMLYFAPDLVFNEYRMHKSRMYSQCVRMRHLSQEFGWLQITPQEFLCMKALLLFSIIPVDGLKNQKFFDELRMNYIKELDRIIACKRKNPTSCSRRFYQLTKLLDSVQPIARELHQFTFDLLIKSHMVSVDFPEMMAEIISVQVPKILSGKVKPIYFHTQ
Sequence of Estrogen receptor beta (Homo sapiens) (Q92731 whole entry, looked up): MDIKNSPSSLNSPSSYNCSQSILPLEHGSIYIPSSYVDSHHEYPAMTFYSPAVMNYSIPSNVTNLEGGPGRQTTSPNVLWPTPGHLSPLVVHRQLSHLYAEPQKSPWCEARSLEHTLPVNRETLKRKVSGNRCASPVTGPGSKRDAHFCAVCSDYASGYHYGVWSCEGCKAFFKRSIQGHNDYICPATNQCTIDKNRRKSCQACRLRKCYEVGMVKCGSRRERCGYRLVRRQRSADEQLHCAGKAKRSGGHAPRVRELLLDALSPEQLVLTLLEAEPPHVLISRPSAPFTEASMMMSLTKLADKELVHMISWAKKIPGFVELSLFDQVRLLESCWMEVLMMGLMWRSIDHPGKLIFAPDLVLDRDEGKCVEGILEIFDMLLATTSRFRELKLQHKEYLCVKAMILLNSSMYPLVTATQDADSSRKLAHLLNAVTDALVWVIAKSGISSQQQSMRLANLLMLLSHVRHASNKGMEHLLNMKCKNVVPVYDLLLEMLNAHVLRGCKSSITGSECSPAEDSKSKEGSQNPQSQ
Sequence of Estrogen receptor (Homo sapiens) (P03372 whole entry, looked up): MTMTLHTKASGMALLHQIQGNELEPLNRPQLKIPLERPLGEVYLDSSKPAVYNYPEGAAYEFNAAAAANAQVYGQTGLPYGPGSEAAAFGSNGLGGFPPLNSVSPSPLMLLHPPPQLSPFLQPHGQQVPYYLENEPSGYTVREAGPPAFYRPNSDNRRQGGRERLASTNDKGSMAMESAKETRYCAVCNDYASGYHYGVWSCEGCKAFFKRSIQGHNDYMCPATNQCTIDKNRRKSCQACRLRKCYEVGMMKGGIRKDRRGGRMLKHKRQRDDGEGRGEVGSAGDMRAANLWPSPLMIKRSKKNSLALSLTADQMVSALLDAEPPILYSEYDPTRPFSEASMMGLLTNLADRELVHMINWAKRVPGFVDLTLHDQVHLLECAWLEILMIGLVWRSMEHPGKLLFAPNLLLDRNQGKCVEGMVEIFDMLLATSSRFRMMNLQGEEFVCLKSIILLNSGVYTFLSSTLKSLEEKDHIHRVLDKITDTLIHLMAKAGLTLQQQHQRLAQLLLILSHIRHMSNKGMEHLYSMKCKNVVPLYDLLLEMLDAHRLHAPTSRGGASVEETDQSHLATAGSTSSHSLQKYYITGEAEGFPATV

COc1ccc(CN(CCN(C)C)c2ccccn2)cc1
Potency [1]: inactive | Potency [2]: inactive

Nc1ccc2c(c1)CN1C(=O)c3ccccc3C1=N2
activity change, negative = inhibition [1]: -44.1% [at 19 µM] (inactive) | Potency [3]: 0.231 µM (active) | cAMP activity change [4]: -1.34% [at 18.9 µM, stronger effect = higher value] (inactive)

Cc1cccc(C)c1
Potency [1]: inactive | Potency [5]: inactive | Potency [2]: inactive | Potency [4]: inactive | Potency [6]: inactive

CCCc1cc(=O)[nH]c(=S)[nH]1
Potency [1]: inactive | Potency [5]: inactive | Potency [2]: inactive | Potency [4]: inactive | Potency [6]: inactive

CC(C)c1c(C(=O)Nc2ccccc2)c(-c2ccccc2)c(-c2ccc(F)cc2)n1CC[C@@H](O)C[C@@H](O)CC(=O)O
Potency [1]: inactive | Potency [5]: 11.7 µM (active) and 25.5 µM (active) | Potency [2]: 13.2 µM (active) and 32.1 µM (active) | Potency [4]: inactive | Potency [6]: inactive

C=C1CC[C@H](O)C/C1=C\C=C1/CCC[C@]2(C)[C@@H]([C@H](C)CCCC(C)C)CC[C@@H]12
Potency [1]: 17.1 µM (active) | Potency [5]: 42.9 µM (active) | Potency [2]: 30.4 µM (active) | Potency [4]: inactive | Potency [6]: inactive

C=CCc1ccc(O)c(OC)c1
Potency [1]: inactive | Potency [5]: inactive | Potency [2]: inactive | Potency [4]: inactive | Potency [6]: inactive

CC(=O)CC(c1ccccc1)c1c(O)c2ccccc2oc1=O (stereo not drawn)
Potency [1]: 27.4 µM (active) and inactive | Potency [2]: inactive

O=C1OC2(c3ccccc31)c1cc(Br)c(O)c(Br)c1Oc1c2cc(Br)c(O)c1Br
Potency [1]: inactive | Potency [2]: inactive | Potency [6]: 24.7 µM (active) and 21.1 µM (active)

Oc1ccccc1
Potency [1]: inactive | Potency [2]: inactive | Potency [4]: inactive | Potency [6]: inactive

Cc1cc(=O)oc2cc(O)ccc12
Potency [1]: 15.4 µM (active) and 17.2 µM (active) and inactive | Potency [5]: inactive | Potency [2]: inactive | Potency [4]: inactive | Potency [6]: inactive

NC(CO)(CO)CO
Potency [1]: inactive | Potency [2]: inactive | Potency [4]: inactive | Potency [6]: inactive

CC(=O)Nc1c(I)c(NC(C)=O)c(I)c(C(=O)O)c1I
Potency [1]: inactive | Potency [2]: inactive | Potency [4]: inactive | Potency [6]: inactive

Nc1ccc(O)c([N+](=O)[O-])c1
Potency [1]: 13.5 µM (active) | Potency [2]: inactive

O=C1O[C@H]([C@@H](O)CO)C(O)=C1O
Potency [1]: inactive | Potency [2]: inactive | Potency [4]: inactive | Potency [6]: inactive

O=C1NC(=O)C(c2ccccc2)(c2ccccc2)N1
Potency [1]: inactive | Potency [5]: inactive | Potency [2]: inactive | Potency [4]: inactive | Potency [6]: inactive

O=c1[nH]cnc2c1ncn2[C@H]1CC[C@@H](CO)O1
Potency [1]: inactive | Potency [2]: inactive | Potency [4]: inactive | Potency [6]: inactive

Cc1cc(C)nc(NS(=O)(=O)c2ccc(N)cc2)n1
Potency [1]: inactive | Potency [2]: inactive | Potency [4]: inactive | Potency [6]: inactive

C1CCC(C(CC2CCCCN2)C2CCCCC2)CC1 (stereo not drawn)
Potency [7]: inactive | Potency [8]: 18.8 µM (active) | Potency [9]: 29.8 µM (active) | Potency [5]: 23.7 µM (active) | Potency [3]: inactive | Potency [2]: 18.8 µM (active) | Potency [10]: inactive | Potency [4]: inactive | Potency [6]: 33.5 µM (active)

CC1(C)S[C@@H]2[C@H](NC(=O)[C@H](N)c3ccccc3)C(=O)N2[C@H]1C(=O)O
Potency [1]: inactive | Potency [5]: inactive | Potency [2]: inactive | Potency [4]: inactive | Potency [6]: inactive

CC(O)(P(=O)(O)O)P(=O)(O)O
Potency [1]: inactive | Potency [2]: inactive | Potency [4]: inactive | Potency [6]: inactive

C1=CC2C3C=CC(C3)C2C1 (stereo not drawn)
Potency [8]: inactive | Potency [5]: inactive | Potency [2]: inactive | Potency [4]: inactive

CN(C)C(=S)SC(=S)N(C)C
Potency [1]: 280 nM (active) and 109 nM (active) and 2.66 µM (active) | Potency [5]: 1.25 µM (active) and 2.17 µM (active) and 1.06 µM (active) | Potency [2]: 1.37 µM (active) and 1.88 µM (active) | Potency [4]: inactive | Potency [6]: inactive

O=C1c2c(O)cccc2Cc2cccc(O)c21
Potency [1]: inactive | Potency [2]: inactive | Potency [4]: inactive | Potency [6]: inactive

COc1ccc(OC(F)(F)F)cc1CN[C@H]1CCCN[C@H]1c1ccccc1
Potency [1]: 10.9 µM (active) | Potency [2]: 30.6 µM (active) | Potency [4]: inactive

Cc1ccc(S(=O)(=O)O)cc1
Potency [1]: inactive | Potency [2]: inactive

COc1ccc2c(c1)c(CC(=O)O)c(C)n2C(=O)c1ccc(Cl)cc1
Potency [1]: inactive | Potency [3]: inactive | Potency [2]: inactive | Potency [4]: inactive | Potency [6]: inactive

Nc1ccc([N+](=O)[O-])cc1O
Potency [2]: inactive

Reference: PubChem BioAssay (Tox21)
